The record followed here is PubChem BioAssay AID2685 (National Center for Advancing Translational Sciences (NCATS), 2010).

SMILES strings stand for the structures. About 2,100 (0.66%) of roughly 320,000 compounds were called active. Another 53% or so got no clear call; they are omitted. Calls come from the whole dose curve; as a rule, active = well fitted inhibition curve with a large enough effect in the signal ratio, with a control signal flat (not every such curve was filed as active); inconclusive = small, poorly fitted or top-dose-only effect, or effect the other way, or a change in a side signal; inactive = flat fitted curve, though single readings scatter; the % refers to the signal ratio. This excerpt belongs to a sample that is enriched for actives.
Potency is the fitted concentration of half-maximal effect.

The nature of the assay: qHTS Assay for Lipid Storage Modulators in Drosophila S3 Cells.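 For cell number change: cells counted by Cell Tracker Red CMTPX staining in the red channel.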 For lipid storage change, negative = inhibition: % is set by controls: 0 for no effect and ±100 for the full control effect. The conditions noted are these: BODIPY lipid droplet fluorescence, 18-24 h, cells fed with added oleic acid; cell number change: measured here: cell count max response; series mostly up to 46.1 µM; lipid storage change, negative = inhibition: at the top concentration. In outline: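 Laser-scanning cytometry quantifies lipid droplet accumulation (500–530 nm total intensity; droplet/cell object ratio) in oleic acid-fed (400 uM added) Drosophila S3 cells treated with a concentration series. 20 uM Triacsin C defined 100% inhibition.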
(Quantitative high-throughput screening tests each substance at several concentrations.)
Turning to `Cn1nnc(NC(=O)c2ccccc2)n1`, the compound was called inactive and the cell number change amounted to -11.2%.
For `COC(=O)c1[nH]c2ccc(Cl)cc2c1NC(=O)C1CC1`, the compound was called inactive and the cell number change is 1.77%.
`CCN(CC)C(=O)c1cccc2c1C(=O)c1ccccc1-2`: the “lipid storage change, negative = inhibition” value is 9.17% (inactive) and the cell number change amounted to 11.5%.
As for `CC(=O)NC12CC3CC(C1)CC(C(=O)Nc1nc4ccc(S(C)(=O)=O)cc4s1)(C3)C2`, the “lipid storage change, negative = inhibition” value was 4.01% (inactive) and the cell number change is -1.02%.
Regarding `CNC(=O)c1oc(-c2ccc(Cl)cc2)nc1C`, the Potency is 2.59 µM (active).
Consider `Cc1ccnc(NC(=O)/C=C/c2cccs2)c1`, for which the “lipid storage change, negative = inhibition” value was -0.722% (inactive) and the cell number change worked out at -3.66%.
For `Cn1c(SCc2cccc(C#N)c2)nc2ccccc2c1=O`, the “lipid storage change, negative = inhibition” value is 3.49% (inactive) and the cell number change is 7.25%.
Take `Cn1c(C(=O)O)cc2c(=O)n3ccccc3nc21`: the “lipid storage change, negative = inhibition” value was -0.14% (inactive) and the cell number change came to 3.26%.
For the compound `Cc1cc(=O)oc2cc(OC(C)C(=O)Nc3ccc(N4CCOCC4)cc3)ccc12` (configuration not stated), the “lipid storage change, negative = inhibition” value was 20.2% (inactive).
As to `COc1ccc(NC(=S)N(CCc2nc3cc(C)c(C)cc3[nH]2)Cc2cccnc2)cc1`, the “lipid storage change, negative = inhibition” value was -8.97% (inactive).
Turning to `O=C(CNS(=O)(=O)c1ccc(Br)s1)NC1CCCc2ccccc21` (configuration not stated), the “lipid storage change, negative = inhibition” value was 19% (inactive) and the cell number change was found to be -8.37%.
Regarding `O=C(c1c(F)cccc1F)N1CCCC1`, the “lipid storage change, negative = inhibition” value is 0.776% (inactive) and the cell number change was 7.6%.
Regarding `COc1ccc(-c2cc(-c3ccccc3)nc(SCC(=O)Nc3nccs3)c2C#N)cc1`, the “lipid storage change, negative = inhibition” value was 11.7% (inactive) and the cell number change is 6.74%.
With `COc1ccc(CCNC(=O)/C=C/c2ccc(OC)c(S(=O)(=O)N3CCOCC3)c2)cc1`, the “lipid storage change, negative = inhibition” value is -3.03% (inactive) and the cell number change is 7.46%.
As to `O=C(COC(=O)c1ccc(S(=O)(=O)NCc2ccco2)cc1)NC1CCCCC1`, the “lipid storage change, negative = inhibition” value was 6.47% (inactive) and the cell number change was found to be 0.997%.
As for `Cc1c(OCC(=O)NCC(O)c2ccccc2)ccc2c(-c3ccccc3)cc(=O)oc12` (configuration not stated), the Potency was 16.4 µM (active) and the cell number change is -9.69%.
Regarding `CCC(C)NC(=O)NCc1ccccc1F` (configuration not stated), the “lipid storage change, negative = inhibition” value was -1.24% (inactive) and the cell number change was 2.87%.
With `COC(=O)[C@@H](NC(=O)Nc1cccc(OC)c1)C(C)C`, the “lipid storage change, negative = inhibition” value was -16.2% (inactive) and the cell number change was -18%.
As to `CCC1Oc2ccccc2N(CC(=O)NC2CCCCC2C)C1=O` (configuration not stated), the Potency is 29.1 µM (active) and the cell number change came to -4.58%.
On to `CC1CCCC(C)N1C(=O)Cn1cc(C#N)c2ccccc21` (configuration not stated), for which the “lipid storage change, negative = inhibition” value was 19.1% (inactive) and the cell number change is 9.53%.
Consider `CSc1nsc(SCC(=O)Nc2ccc(OC(C)=O)cc2)n1`, for which the cell number change is -8.58% and the lipid storage change, negative = inhibition is 1.8% [at 9.22 µM] (inactive).
Take `COc1ccccc1N(CC(=O)NCCc1ccccc1)C(=O)CCC(=O)Nc1nccs1`: the Potency is 2.06 µM (active) and the cell number change was -5.22%.
For `CCN(C(=O)COC(=O)COc1ccc2c(C)cc(=O)oc2c1)C1CCS(=O)(=O)C1` (configuration not stated), the Potency is 0.0461 µM (active) and the cell number change was -49.7%.
As for `O=C1c2ccccc2NC(c2cccc([N+](=O)[O-])c2)N1O` (configuration not stated), the “lipid storage change, negative = inhibition” value is -0.341% (inactive) and the cell number change is 5.94%.
As to `Cc1ccc(Cc2cnc(NC(=O)/C(C#N)=C/c3ccc(-c4ccccc4[N+](=O)[O-])o3)s2)cc1`, the “lipid storage change, negative = inhibition” value was 11.5% (inactive) and the cell number change was -16%.
The like results for `COc1ccc(-c2cc3nc(C)c(CCC(=O)N4CCN(c5ccccn5)CC4)c(C)n3n2)c(OC)c1` were, in that order, -2.84% (inactive) and -15.1%.
`CC(=O)N1C(=O)CC(C)N(C(C)=O)c2ccc([N+](=O)[O-])cc21` (configuration not stated): the “lipid storage change, negative = inhibition” value was 2.55% (inactive) and the cell number change was 1.88%.
For the compound `CC(C)c1ccc(S(=O)(=O)N2CCN(C(=O)C3CC3C)CC2)cc1` (configuration not stated), the cell number change stood at 13.5% and the lipid storage change, negative = inhibition is 9.88% [at 0.0737 µM] (inactive).
As to `CC(=O)Nc1ccc(SCC(=O)c2c(N)n(Cc3ccccc3)c(=O)n(C)c2=O)cc1`, the “lipid storage change, negative = inhibition” value is -2.16% (inactive) and the cell number change was 14.5%.
As to `COc1ccc(C(O)(C(=O)NNc2ccc(C)cc2)c2cccs2)cc1` (configuration not stated), the Potency is 32.6 µM (active) and the cell number change is 10.5%.
With `CCSc1nc(-c2ccccc2)c2cc(Cl)ccc2n1`, the “lipid storage change, negative = inhibition” value is 2.19% (inactive) and the cell number change was -8.68%.
Take `CCN(CC)S(=O)(=O)c1cc(C(=O)Nc2cc(C)on2)c(Cl)cc1Cl`: the “lipid storage change, negative = inhibition” value is -12% (inactive) and the cell number change worked out at -16.4%.
For `CCCCC(=O)N1CCCC(C(=O)OCC)C1` (configuration not stated), the result was inactive and the cell number change was 23.1%.
Take `O=C(O)c1c2c(nc3ccc(F)cc13)CCC2`: the “lipid storage change, negative = inhibition” value is -2.17% (inactive) and the cell number change amounted to -14.4%.
`COc1ccc(CNc2nc3ccccc3n2C)c(OC)c1`: the “lipid storage change, negative = inhibition” value was -7.05% (inactive) and the cell number change was -4.3%.
Take `O=C(COC(=O)CCc1c[nH]c2ccccc12)Nc1ccc([N+](=O)[O-])cc1`: the “lipid storage change, negative = inhibition” value is -0.164% (inactive) and the cell number change is -0.284%.
For the compound `O=C(NC1=NCCS1)c1ccccc1Cl`, the “lipid storage change, negative = inhibition” value is 16.7% (inactive) and the cell number change turned out to be -14.3%.
With `CCN(CC)S(=O)(=O)c1ccc(F)cc1`, the “lipid storage change, negative = inhibition” value is -5.13% (inactive) and the cell number change was 12.5%.
Regarding `O=C(Nc1ccc(Cl)cc1)C1CCCC1`, the “lipid storage change, negative = inhibition” value was -22.6% (inactive) and the cell number change was found to be -15.4%.
Regarding `CCCN(C(=O)c1ccc([N+](=O)[O-])c(C)c1)c1c(N)n(Cc2ccccc2)c(=O)[nH]c1=O`, the “lipid storage change, negative = inhibition” value was -11% (inactive) and the cell number change is -21.6%.
For `Cc1cc(C)n(CC(=O)NC2CCCc3c2cnn3-c2ccccc2F)n1` (configuration not stated), the “lipid storage change, negative = inhibition” value is 1.73% (inactive) and the cell number change is -1.7%.
Consider `COc1ccc(CCNS(=O)(=O)c2ccc(Br)cc2)cc1OC`, for which the “lipid storage change, negative = inhibition” value was 10.6% (inactive) and the cell number change amounted to -6.93%.
Consider `O=C(COC(=O)c1nc(Cl)ccc1Cl)NC1CCCCCC1`, for which the compound was called inactive.
With `O=C(NCc1cccnc1)C1CCCN(Cc2cnn(-c3ccccc3)c2-n2cccc2)C1` (configuration not stated), the compound was called inactive and the cell number change stood at -3.38%.
Regarding `O=C(CC1C(=O)NCCN1Cc1ccc(-c2ccccc2)cc1)NCCOc1cccnc1` (configuration not stated), the “lipid storage change, negative = inhibition” value is 3.12% (inactive) and the cell number change came out at -0.0435%.
Regarding `CCOC(=O)C1=C(CN2CCSCC2)NC(=O)NC1c1cccc([N+](=O)[O-])c1` (configuration not stated), the “lipid storage change, negative = inhibition” value was 7.96% (inactive) and the cell number change is -8.36%.
On to `CC(C)(C)c1cc(C(=O)NNc2cc(C(F)(F)F)ccc2Cl)n(Cc2ccccc2)n1`, for which the Potency was 25.9 µM (active) and the cell number change was -27.1%.
As for `Cc1cc(C)cc(C(=O)OCC(=O)N2CCCCCC2)c1`, the “lipid storage change, negative = inhibition” value was 0.176% (inactive) and the cell number change was -14.4%.
